Test [1] is described as follows: ATG_CRE_CIS: Attagene CIS-FACTORIAL HepG2 Assay for human cAMP Responsive Element (CRE) binding protein 3 (AID 2282926). The note with it: HepG2 CRE cis-reporter, Attagene multiplexed mRNA; actives raise or lower the signal. The gist of the method:
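Liver-derived HepG2, transfected with a CRE-containing reporter panel, exposed 24 h; transcript levels sized and quantified by capillary electrophoresis of labelled amplicons; signal changes either way referenced to vehicle.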

Test [2] concerns the target CCAAT/enhancer-binding protein beta (Homo sapiens) (UniProt P17676). As to the kind of experiment: ATG_C_EBP_CIS: Attagene CIS-FACTORIAL HepG2 Assay for human CCAAT/Enhancer Binding Protein (C/EBP) beta (AID 2282927). The note with it: HepG2 Attagene cis-factorial transcription factor reporter; actives raise or lower the signal. The gist of the method: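 Transiently transfected HepG2 (MRTU library, endogenous TF-driven promoters); 24 h dosing; total RNA → oligo(dT) RT → PCR → 6-FAM primer extension → HpaI digest → CE; fit bidirectionally vs DMSO.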

Test [3] can be described thus: ATG_CMV_CIS: Attagene CIS-FACTORIAL HepG2 Assay for human CMV (Internal Marker) (AID 2282928).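 Further: endpoint acts as a background internal control marker rather than a target.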 Particulars: HepG2 CMV promoter reporter, transcription factor profiling; actives raise or lower the signal. The gist of the method: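 Bidirectional fits against DMSO are applied to reporter mRNA, read by RT-PCR with capillary electrophoresis, from HepG2 cells exposed 24 h. The endpoint serves as an internal CMV background marker within the cis-factorial reporter panel.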

Test [4] can be described thus: ATG_DR4_LXR_CIS: Attagene CIS-FACTORIAL HepG2 Assay for human Liver X Receptor (LXR), DR4 submotif (AID 2282929). Particulars: HepG2 Attagene DR4 cis-reporter, mRNA transcription; actives raise or lower the signal. In short, it runs like this: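 DR4 cis-reporter in HepG2, 24 h exposure. Detection: RT-PCR, 6-FAM labelling, CE fragment analysis. Endpoint fitted bidirectionally, DMSO = baseline.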

Test [5] concerns the target Aryl hydrocarbon receptor (Homo sapiens) (UniProt P35869). As to the kind of experiment: ATG_Ahr_CIS: Attagene CIS-FACTORIAL HepG2 Assay for human Aryl Hydrocarbon Receptor (Ahr) (AID 2282930). The note with it: HepG2 AhR cis-factorial reporter transcription; actives raise or lower the signal. The gist of the method:
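Read-out: reporter mRNA quantified by RT-PCR with fluorescent primer extension and capillary electrophoresis. Human HepG2 liver cells carried transfected cis-promoter reporter units and were exposed to chemical for 24 h; gain or loss fitted relative to DMSO.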

Test [6] is described as follows: ATG_AP_2_CIS: Attagene CIS-FACTORIAL HepG2 Assay for human Activator Protein 2 (AP-2) (AID 2282932). The note with it: HepG2 AP-2 cis-reporter, Attagene transcription factor profiling; actives raise or lower the signal. In short, it runs like this:
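Read-out: fluorescent reporter mRNA via RT-PCR and capillary electrophoresis, 24 h post-dose in transiently transfected HepG2. Endogenous factors drive cis-promoter reporters; gain or loss of signal fitted bidirectionally against DMSO.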

The nature of test [7]: ATG_BRE_CIS: Attagene CIS-FACTORIAL HepG2 Assay for human Bone Morphogenetic Protein (BMP) Response Element (BRE) (AID 2282933). The note with it: HepG2 BMP response element reporter, Attagene transcription factor profiling; actives raise or lower the signal. In short, it runs like this: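 HepG2 cells transiently transfected with multiplexed cis-element reporter units were dosed with chemical for 24 h. Reporter mRNA was measured by RT-PCR with fluorescent labelling, HpaI digestion and capillary electrophoresis; bidirectional fitting relative to DMSO.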

Test [8] concerns the target Retinoic acid receptor alpha (Homo sapiens) (UniProt P10276). As to the kind of experiment: ATG_DR5_RAR_CIS: Attagene CIS-FACTORIAL HepG2 Assay for human Retinoic Acid Receptor Alpha (RARE), DR5 submotif (AID 2282934). Particulars: HepG2 Attagene cis-factorial RARE DR5 reporter, mRNA; actives raise or lower the signal. The gist of the method:
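Read-out: DR5-driven reporter transcript measured by RT-PCR, 6-FAM primer extension, HpaI digest and capillary electrophoresis. Human HepG2 liver cells carry transiently transfected cis-element reporter constructs; dosing lasts 24 h. Gain or loss of signal fitted against DMSO baseline.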

Test [9] deals with Transcription factor E2F1 (Homo sapiens) (UniProt Q01094). As to the kind of experiment: ATG_E2F_CIS: Attagene CIS-FACTORIAL HepG2 Assay for human E2F Transcription Factor 1 (AID 2282935). Particulars: HepG2 Attagene cis-reporter, E2F reporter RNA transcripts; actives raise or lower the signal. The gist of the method: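 Transient MRTU transfection of HepG2; 24 h compound exposure; RNA → oligo(dT) RT → PCR → FAM label → HpaI cut → CE fluorescence. Gain/loss of signal fit against DMSO.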

Test [10] can be described thus: ATG_E_Box_CIS: Attagene CIS-FACTORIAL HepG2 Assay for human Enhancer Box (E-box) (AID 2282936). The note with it: HepG2 E-box cis-reporter transcription, actives raise or lower the signal. The gist of the method: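 Transiently transfected HepG2, endogenous TF-driven reporters, 24 h dosing. Readout: RT-PCR plus capillary electrophoresis of fluorescent reporter fragments. Gain or loss of signal fitted bidirectionally against DMSO baseline.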

The nature of test [11]: ATG_M_61_CIS: Attagene CIS-FACTORIAL HepG2 Assay for M61 Transcription Factor (Internal Marker) (AID 2282937). The note with it: HepG2 Attagene CIS-FACTORIAL M61 internal marker reporter; actives raise or lower the signal. The gist of the method: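 Background-control endpoint: HepG2 cells with cis-regulated reporter constructs, 24 h exposure, reporter mRNA detected via fluorescent primer extension and capillary electrophoresis; values from bidirectional fitting with DMSO baseline.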

The nature of test [12]: ATG_EGR_CIS: Attagene CIS-FACTORIAL HepG2 Assay for human Early Growth Response 1 (EGR1) (AID 2282938). The note with it: HepG2 Attagene CIS-FACTORIAL EGR reporter mRNA; actives raise or lower the signal. In short, it runs like this: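 Endpoint derived by bidirectional fitting versus DMSO vehicle. Method: cis-promoter reporter units transfected into HepG2, 24 h dosing, RNA isolation, RT-PCR with 6-FAM primer extension and HpaI digestion, then capillary electrophoresis fluorescence detection.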

Test [13] is described as follows: ATG_M_19_CIS: Attagene CIS-FACTORIAL HepG2 Assay for M19 Transcription Factor (Internal Marker) (AID 2282939). The note with it: HepG2 Attagene CIS-FACTORIAL M19 internal marker reporter; actives raise or lower the signal. In short, it runs like this:
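HepG2 cells transiently transfected with cis-regulated multiple reporter transcription units were dosed for 24 h; reporter mRNA was quantified by RT-PCR, 6-FAM primer-extension labelling, HpaI digestion and capillary electrophoresis, with bidirectional fitting against DMSO baseline.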

Test [14] can be described thus: ATG_Ets_CIS: Attagene CIS-FACTORIAL HepG2 Assay for human Erythroblast Transformation Specific (ETS) (AID 2282941). Particulars: HepG2 ETS cis-reporter transcription, actives raise or lower the signal. The gist of the method: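 Endogenous transcription factor activity read as reporter mRNA via RT-PCR and capillary electrophoresis, with gain or loss fitted bidirectionally against DMSO. Human HepG2 liver cells, transiently transfected CIS reporter constructs, 24 h exposure.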

In test [15] the target is Hepatocyte nuclear factor 3-beta (Homo sapiens) (UniProt Q9Y261). As to the kind of experiment: ATG_FoxA2_CIS: Attagene CIS-FACTORIAL HepG2 Assay for human Forkhead box A2 (FOXA2) (AID 2282942). Particulars: HepG2 cis-reporter transcription factor activity, 24 h; actives raise or lower the signal. The gist of the method: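 Measured: reporter mRNA induction or loss in HepG2 transiently carrying multiple cis-regulated reporter units, 24 h after dosing. Quantified by RT-PCR plus capillary electrophoresis, normalised to DMSO.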

The nature of test [16]: ATG_GATA_CIS: Attagene CIS-FACTORIAL HepG2 Assay for human GATA Binding Protein (AID 2282944). The note with it: HepG2 GATA cis-element reporter, Attagene multiplex mRNA; actives raise or lower the signal. The gist of the method: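 HepG2 cells transiently transfected with multiplexed cis-element reporter units reflecting endogenous transcription factor activity; reporter mRNA measured after 24 h dosing by RT-PCR, 6-FAM labeling, HpaI digestion and capillary electrophoresis. Bidirectional fitting versus DMSO baseline.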

The nature of test [17]: ATG_GLI_CIS: Attagene CIS-FACTORIAL HepG2 Assay for human Zinc Finger Protein GLI1 (AID 2282945). The note with it: HepG2, Attagene cis-factorial reporter mRNA, GLI element; actives raise or lower the signal. In short, it runs like this:
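Transiently transfected HepG2 cells report endogenous transcription factor activity via cis-element-driven reporter units. After 24 h compound exposure, reporter mRNA was measured by RT-PCR with capillary electrophoresis; bidirectional fitting against DMSO baseline.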

Test [18] is described as follows: ATG_AP_1_CIS: Attagene CIS-FACTORIAL HepG2 Assay for human Activator Protein 1 (AP-1) (AID 2282931). The note with it: HepG2 Attagene cis-factorial AP-1 reporter mRNA; actives raise or lower the signal. In short, it runs like this:
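Cis-regulated reporter units transiently expressed in HepG2 report endogenous transcription-factor activity. Signal: reporter mRNA at 24 h, via RT-PCR and fluorescent capillary electrophoresis. Endpoint derived by bidirectional fitting, DMSO as negative control.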

Test [19] is described as follows: ATG_FoxO_CIS: Attagene CIS-FACTORIAL HepG2 Assay for human Forkhead box O (FoxO) (AID 2282943). The note with it: HepG2 Attagene cis-reporter, FoxO element, mRNA; actives raise or lower the signal. In short, it runs like this: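 Read-out: fluorescence of 6-FAM-labelled reporter cDNA fragments resolved by capillary electrophoresis. Transiently transfected HepG2 cells were dosed for 24 h; activity fitted in both directions relative to DMSO controls.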

Active and inactive are the calls of the source. How the source made its calls: active means hit-call score of the fitted dose curve at least 0.9, where 1 is the maximum; inactive means score below 0.9.

Chain of CCAAT/enhancer-binding protein beta (Homo sapiens) (P17676 whole entry, looked up): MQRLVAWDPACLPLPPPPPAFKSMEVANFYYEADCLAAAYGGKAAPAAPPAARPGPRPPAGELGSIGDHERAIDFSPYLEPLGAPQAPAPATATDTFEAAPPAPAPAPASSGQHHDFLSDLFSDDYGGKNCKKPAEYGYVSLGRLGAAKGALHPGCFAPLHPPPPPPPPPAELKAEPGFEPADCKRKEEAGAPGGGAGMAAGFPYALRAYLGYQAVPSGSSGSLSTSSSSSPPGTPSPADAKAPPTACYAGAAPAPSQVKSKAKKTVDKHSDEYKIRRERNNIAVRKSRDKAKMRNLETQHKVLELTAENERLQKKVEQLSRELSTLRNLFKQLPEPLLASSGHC
Chain of Retinoic acid receptor alpha (Homo sapiens) (P10276 whole entry, looked up): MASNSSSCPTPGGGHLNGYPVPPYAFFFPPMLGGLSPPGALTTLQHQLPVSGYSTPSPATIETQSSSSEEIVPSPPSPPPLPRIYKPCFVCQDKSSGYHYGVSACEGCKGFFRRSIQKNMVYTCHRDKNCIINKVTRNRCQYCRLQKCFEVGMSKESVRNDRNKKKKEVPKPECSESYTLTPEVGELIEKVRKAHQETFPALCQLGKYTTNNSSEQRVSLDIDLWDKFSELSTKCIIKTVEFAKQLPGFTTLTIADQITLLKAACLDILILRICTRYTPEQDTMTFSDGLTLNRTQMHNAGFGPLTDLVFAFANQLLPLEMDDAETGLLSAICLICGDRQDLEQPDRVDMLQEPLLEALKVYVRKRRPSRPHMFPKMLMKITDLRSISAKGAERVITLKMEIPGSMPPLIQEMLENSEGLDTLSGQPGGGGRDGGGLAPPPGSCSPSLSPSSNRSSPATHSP
Chain of Aryl hydrocarbon receptor (Homo sapiens) (P35869 whole entry, looked up): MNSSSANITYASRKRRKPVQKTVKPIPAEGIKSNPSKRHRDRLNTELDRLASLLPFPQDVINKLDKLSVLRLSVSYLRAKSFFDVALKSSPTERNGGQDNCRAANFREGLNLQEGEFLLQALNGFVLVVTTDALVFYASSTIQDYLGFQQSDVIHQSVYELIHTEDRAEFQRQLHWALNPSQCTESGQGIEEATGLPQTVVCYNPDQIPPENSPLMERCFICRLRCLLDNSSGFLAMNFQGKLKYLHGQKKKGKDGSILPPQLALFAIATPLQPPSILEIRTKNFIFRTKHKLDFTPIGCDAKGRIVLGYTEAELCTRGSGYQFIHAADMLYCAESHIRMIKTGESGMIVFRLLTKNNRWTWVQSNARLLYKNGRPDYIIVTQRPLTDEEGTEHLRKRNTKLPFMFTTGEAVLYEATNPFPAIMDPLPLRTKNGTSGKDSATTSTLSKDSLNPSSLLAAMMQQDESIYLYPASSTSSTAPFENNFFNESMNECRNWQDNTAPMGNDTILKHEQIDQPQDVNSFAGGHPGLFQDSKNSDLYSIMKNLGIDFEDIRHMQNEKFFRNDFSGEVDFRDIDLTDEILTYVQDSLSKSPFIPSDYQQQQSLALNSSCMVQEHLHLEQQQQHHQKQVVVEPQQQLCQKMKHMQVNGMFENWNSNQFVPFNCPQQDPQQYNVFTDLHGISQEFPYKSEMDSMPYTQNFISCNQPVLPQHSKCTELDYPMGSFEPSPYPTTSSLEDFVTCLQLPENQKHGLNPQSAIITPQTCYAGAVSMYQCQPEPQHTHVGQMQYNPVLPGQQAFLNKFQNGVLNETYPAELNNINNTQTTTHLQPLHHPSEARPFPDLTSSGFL
Chain of Transcription factor E2F1 (Homo sapiens) (Q01094 whole entry, looked up): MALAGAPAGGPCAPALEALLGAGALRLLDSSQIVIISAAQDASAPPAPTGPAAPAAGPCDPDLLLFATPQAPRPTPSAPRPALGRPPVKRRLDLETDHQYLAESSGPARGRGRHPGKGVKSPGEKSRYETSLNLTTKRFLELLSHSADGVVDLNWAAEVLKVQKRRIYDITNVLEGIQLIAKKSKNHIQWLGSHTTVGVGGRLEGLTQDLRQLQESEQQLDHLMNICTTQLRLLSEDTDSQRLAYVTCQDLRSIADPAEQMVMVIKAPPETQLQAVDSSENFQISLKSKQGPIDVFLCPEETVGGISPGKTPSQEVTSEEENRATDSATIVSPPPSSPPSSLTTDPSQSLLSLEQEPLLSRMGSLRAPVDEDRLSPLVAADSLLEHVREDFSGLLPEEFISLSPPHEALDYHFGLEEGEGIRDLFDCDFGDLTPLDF
Chain of Hepatocyte nuclear factor 3-beta (Homo sapiens) (Q9Y261 whole entry, looked up): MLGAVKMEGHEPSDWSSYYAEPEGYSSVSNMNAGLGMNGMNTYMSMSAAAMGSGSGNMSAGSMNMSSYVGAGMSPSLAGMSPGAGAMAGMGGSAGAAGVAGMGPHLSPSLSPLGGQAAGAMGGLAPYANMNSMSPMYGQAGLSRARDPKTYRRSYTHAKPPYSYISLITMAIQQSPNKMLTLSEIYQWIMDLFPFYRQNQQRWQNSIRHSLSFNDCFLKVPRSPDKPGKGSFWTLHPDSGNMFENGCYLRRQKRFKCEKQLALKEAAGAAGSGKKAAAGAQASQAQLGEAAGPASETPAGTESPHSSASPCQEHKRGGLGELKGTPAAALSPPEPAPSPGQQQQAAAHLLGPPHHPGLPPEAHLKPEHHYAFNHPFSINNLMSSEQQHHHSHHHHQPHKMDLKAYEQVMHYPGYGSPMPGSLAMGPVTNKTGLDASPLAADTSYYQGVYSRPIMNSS

For the compound `C=CCCC(=O)/C=C/C1C(C)=CCCC1(C)C` (stereo not given), the outcome in [1], in test [2], in test [6], in test [7], in test [8] and in test [9] was inactive. Moreover, the outcome in test [11], in test [12], in [13], in test [14], in test [15] and in test [16] was inactive. In addition, the call in test [17] was inactive. Also, the AC50 in [3] was 140 µM (active); in [4], 175 µM (active); in test [5], 53.2 µM (active); in test [10], 160 µM (active).

As to `C[N+](C)(C)CCCCCC[N+](C)(C)C`, the call in test [1], in test [2], in test [3], in [5], in test [18] and in test [6] was inactive. Further, the result in test [7], in test [8], in test [9], in [10], in test [11] and in test [12] was inactive. The compound was called inactive in test [13], in test [14], in test [15], in [16] and in [17].

For the compound `O=CCc1ccccc1`, the outcome in test [1], in test [2], in test [3], in test [5], in test [18] and in [6] was inactive. Also, the compound was called inactive in [7], in test [8], in [9], in test [10], in test [11] and in [12]. Moreover, the result in test [13], in test [14], in test [15], in test [19], in test [16] and in test [17] was inactive.

Take `Cc1ccc(OC(=O)c2ccccc2O)cc1`: the compound was called inactive in [1], in [2], in test [3], in test [5], in [6] and in test [7]. For the same compound, the compound was classed as inactive in test [8], in [9], in test [10], in [11], in [12] and in [14]. For the same compound, the outcome in test [15], in test [19], in [16] and in test [17] was inactive. Also, the AC50 in [18] is 122 µM (active).

As to `Cc1c(OCC(F)(F)F)ccnc1CS(=O)c1nc2ccccc2[nH]1` (stereo not given), the compound was called inactive in test [1], in test [2], in test [3], in [6], in [8] and in test [9]. The result in test [10], in test [11], in test [13], in [14], in test [15] and in test [19] was inactive. Also, the compound was classed as inactive in [16] and in [17]. The AC50 was 134 µM (active) in test [4], 1.28 µM (active) in test [5], 153 µM (active) in [7] and 27.8 µM (active) in [12].

For the compound `COC(CC(C)CCCC(C)(C)O)OC` (stereo not given), the compound was classed as inactive in test [1], in [2], in test [3], in test [4], in test [5] and in [6]. The outcome in test [7], in test [8], in [9], in [10], in test [11] and in [12] was inactive. Further, the result in test [13], in test [14], in [15], in test [19], in test [16] and in [17] was inactive.

Turning to `COc1ccc(CCO)cc1`, the call in test [1], in [2], in test [3], in [4], in test [5] and in [6] was inactive. For the same compound, the result in test [7], in [8], in test [10], in test [11], in test [12] and in test [13] was inactive. For the same compound, the result in test [14], in test [15], in [19], in [16] and in test [17] was inactive.

`c1ccc2cc(Nc3ccc(Nc4ccc5ccccc5c4)cc3)ccc2c1`: the outcome in test [1], in test [2], in [3], in [4], in [6] and in [7] was inactive. Also, the compound was classed as inactive in [8], in test [9], in test [10], in [11], in test [12] and in test [13]. Also, the result in test [14], in test [15], in test [19], in test [16] and in test [17] was inactive. Further, the AC50 in test [5] was 4 µM (active).

For orientation: AC50 means the concentration at which the activity in the assay is half-maximal.

The record behind these values is PubChem BioAssay (EPA / NIEHS).
